Results reported in the supplement of paper PMC12350171.
Counter-ions that a name gives are not always drawn. Unmarked numbers belong to inactive results.

Legend:
Details in all cases: 20 µM
[1] = test system: Salmonella enterica typhimurium; experiment: growth AUC normalised to DMSO control (fraction of control); higher = less growth inhibition, active = hit call of the paper
In short: (§1)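 Hemin and NAD were added to the medium for Haemophilus parainfluenzae. All pathogens, after two anaerobic passages, were inoculated at a starting OD578 of 0.01 into pre-reduced mGAM plates with 20 μM compound and 1% DMSO under breathable seals, and OD578 was read hourly for 24 h in three biological replicates. AUC of each growth curve was obtained with the trapezoidal rule up to the exponential-to-stationary transition and normalised to DMSO controls from the same plate.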

[2] = test system: Shigella flexneri; experiment: as above
In short: as §1

[3] = test system: Vibrio cholerae; experiment: as above
In short: as §1

[4] = test system: Yersinia pseudotuberculosis; experiment: as above
In short: as §1

[5] = test system: P. vulgatus RND KO; experiment: growth AUC normalised to DMSO control (median) (fraction of control); higher = less growth inhibition, active = hit call of the paper
In short: (§2)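 Area under the growth curve, calculated by the trapezoidal rule up to entry into stationary phase, was normalised to vehicle wells on the same plate. Strains had been passaged twice overnight without oxygen and then grown in mGAM in 96-well plates from OD578 0.01, each with an approved-drug library compound at 20 μM in 1% DMSO. OD578 was read hourly over 24 h in an anaerobic incubator, and the median of three biological replicates is given.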

[6] = test system: P. vulgatus WT; experiment: as above
In short: as §2

[7] = test system: S. enterica typhimurium WT; experiment: as above
In short: as §2

[8] = test system: S. enterica typhimurium tolC KO; experiment: as above
In short: as §2
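Throughout, for growth AUC normalised to DMSO control (median): active when median AUC fell below 0.1.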

SMILES	growth AUC normalised to DMSO control [1]	growth AUC normalised to DMSO control [2]	growth AUC normalised to DMSO control [3]	growth AUC normalised to DMSO control [4]	growth AUC normalised to DMSO control [5]	growth AUC normalised to DMSO control [6]	growth AUC normalised to DMSO control [7]	growth AUC normalised to DMSO control [8]
N=c1nc(N2CCCCC2)cc(N)n1O [Minoxidil]	1	1.03	1.01	0.974	0.992	1.01	0.981	1.01
Cn1c(=O)c2c(ncn2CC(O)CO)n(C)c1=O (stereo not given) [Diprophylline]	0.986	0.996	0.971	1	1	0.989	0.991	0.998
CN(C)CCOC(c1ccccc1)c1ccccc1 [Diphenhydramine hydrochloride]	0.993	0.976	0.976	0.969	1.01	1	0.981	1
CCc1cccc(CC)c1NC(=O)CN(CC(=O)O)CC(=O)O [Etifenin]	0.985	0.99	0.989	0.999	0.998	1.01	1	0.993
CCOc1ccc2c(c1)C(C)=CC(C)(C)N2 [Ethoxyquin]	0.998	0.95	0.958	0.986	0.971	0.972	1.01	1
CC(C)(S)C(N)C(=O)O (racemic) [D,L-Penicillamine]	0.993	0.991	0.996	0.992	1.01	1.01	1.01	1
Cc1c(-c2ccccc2)oc2c(C(=O)OCCN3CCCCC3)cccc2c1=O [Flavoxate hydrochloride]	1	1.02	1.01	0.984	1.06	1.1	1.02	0.952
CC(C)(O)c1ccccc1CC[C@@H](SCC1(CC(=O)O)CC1)c1cccc(/C=C/c2ccc3ccc(Cl)cc3n2)c1 [Montelukast]	1.02	1.04	1.05	1.01	0.911	0.875	1	1
COc1ccc(NS(=O)(=O)c2ccc(N)cc2)nn1 [Sulfamethoxypyridazine]	1.02	1.04	1.03	0.996	1.02	1.04	1.01	0.986
CCCSc1ccc2[nH]c(NC(=O)OC)nc2c1 [Albendazole]	1	1.03	0.99	0.993	1.03	1.07	0.999	1
CC1(C)S[C@@H]2[C@H](NC(=O)Cc3ccccc3)C(=O)N2[C@H]1C(=O)O [Benzylpenicillin sodium]	0.0129 (active)	0.9	0.136 (active)	0.101 (active)	0.0105 (active)	0.00991 (active)	0.0318 (active)	0.0065 (active)
CCN(CC)CCOC(=O)C(c1ccccc1)C1CCCCC1 (stereo not given) [Drofenine hydrochloride]	0.989	1.01	0.929	1	1.01	1.03	0.989	0.943
COc1ccc(CC2c3cc(OC)c(OC)cc3CC[N+]2(C)CCC(=O)OCCCCCOC(=O)CC[N+]2(C)CCc3cc(OC)c(OC)cc3C2Cc2ccc(OC)c(OC)c2)cc1OC (stereo not given) [Atracurium besylate]	1	1.05	1.01	1	1.04	1.04	0.983	1.01
C[N+]1(C)CCC(OC(=O)C(O)(c2ccccc2)C2CCCC2)C1 (stereo not given) [Glycopyrrolate bromide]	1.02	1	1.01	1.01	1	0.984	1	0.993
Nc1nnc(-c2cccc(Cl)c2Cl)c(N)n1 [Lamotrigine]	0.963	0.933	1.03	1.01	0.95	0.986	0.957	0.962
O=C1CCc2ccc(OCCCCN3CCN(c4cccc(Cl)c4Cl)CC3)cc2N1 [Aripiprazole]	1.02	1.03	1.02	1.01	0.889	0.891	1.01	0.92
CN1CCN(C(c2ccccc2)c2ccccc2)CC1 [Cyclizine hydrochloride]	0.987	1.01	0.982	0.995	1.02	1.04	1.01	0.998
NS(=O)(=O)Cc1noc2ccccc12 [Zonisamide]	1.01	0.997	0.997	1	1	1	0.998	1.01
NS(=O)(=O)c1cc2c(cc1C(F)(F)F)NC(Cc1ccccc1)NS2(=O)=O (stereo not given) [Bendroflumethiazide]	1	1.01	0.997	1.01	0.962	0.977	1.01	0.993
CCC(C)(CN(C)C)OC(=O)c1ccccc1 (stereo not given) [Amyleine hydrochloride]	0.992	0.989	0.989	1.01	0.995	1.01	0.983	1.01
CCC(=O)[C@@]1(C)[C@H](C)C[C@H]2[C@@H]3CCC4=CC(=O)C=C[C@]4(C)[C@H]3[C@@H](O)C[C@@]21C [Rimexolone]	1.01	1.01	1.01	0.997	1.03	1.07	1	0.999
CCCCOc1ccc(OCCCN2CCOCC2)cc1 [Pramoxine hydrochloride]	0.998	1.01	1	0.983	1.04	1.03	1	0.988
Nc1nc(F)nc2c1ncn2[C@@H]1O[C@H](CO)[C@@H](O)[C@@H]1O [Fludarabine]	0.963	0.933	0.997	0.988	0.994	0.999	0.994	0.991
C[n+]1ccccc1/C=N/O [Pralidoxime chloride]	0.998	1.01	0.971	1.01	1.01	1	1.01	1
CC(C)(C)NC[C@@H](O)COc1cccc2c1CCCC2=O [(+) Levobunolol hydrochloride]	0.982	0.943	0.978	0.987	0.999	0.975	0.993	0.993
COc1cnc(NS(=O)(=O)c2ccc(N)cc2)nc1 [Sulfameter]	1	0.986	1.01	1	0.992	1	0.993	0.993
CCc1nn(CCCN2CCN(c3cccc(Cl)c3)CC2)c(=O)n1CCOc1ccccc1 [Nefazodone hydrochloride]	1	0.985	0.932	1.01	0.928	0.922	1	0.894
CC(C)(C)NCC(O)c1ccc(O)c(CO)c1 (stereo not given) [Salbutamol]	0.985	0.97	0.984	0.985	0.985	0.956	0.992	0.997
CCCC(=O)Nc1ccc(OCC(O)CNC(C)C)c(C(C)=O)c1 (stereo not given) [Acebutolol hydrochloride]	1	0.995	1.01	1.01	1.01	1.01	1	1.01
CC(C)NNC(=O)c1ccncc1 [Iproniazide phosphate]	1.01	1	0.997	1.02	1.02	1.03	1.02	0.992
